About 83,000 compounds went through this panel and 20% of them were active in at least one assay; those are over-represented in the sample as a whole.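 Method: cells in 96-well plates; compound added at one concentration; 48 h incubation; percent growth measured; values under 10 scored active.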 Active and inactive are the calls of the source.

One assay relates to EKVX NSCLC. The experiment in a line: NCI-60 one-dose screen, 48 h (100 = growth as untreated, 0 = no growth, -100 = all killed). Particulars: 10 µM.
On to `Nc1ccc(S(=O)(=O)c2ccc(NO)cc2)cc1`, for which the growth was 90.5% (inactive).

For the compound `COc1cc(NC(C)CCCN)c2nccc(C)c2c1OC` (stereo not given), the growth was 99.4% (inactive).

Consider `CCCC(=O)NNc1[nH]c(-c2cc(OC)c(OC)c(OC)c2)cc1C(=O)OCC`, for which the growth is 103% (inactive).

For `CC(C)OC(=O)c1ccc2n1CCCc1cnc(Nc3ccccc3)nc1-2`, the growth was 57.6% (inactive).

In the case of `COC(=O)c1ccc2[nH]c(O)c(C(=Nc3ccc(N(C)C(=O)CN4CCN(C)CC4)cc3)c3ccc(OC)cc3)c2c1`, the growth was 45.7% (inactive).

With `CC(=O)c1cc(Nc2cc(C)nc(N)n2)cc(C(C)=O)c1`, the growth was 101% (inactive).

`CCOC(=O)C1=C(C(F)(F)F)NC(=S)NC1CN1C(=O)c2ccccc2C1=O` (stereo not given): the growth was 113% (inactive).

On to `CC(C)OC(=O)[C@H](C)N[P@@](=O)(OC[C@@]1(C)O[C@@H](n2cc(F)c(N)nc2=O)C[C@@H]1O[P@](=O)(N[C@@H](C)C(=O)OC(C)C)Oc1ccccc1)Oc1ccccc1`, for which the growth is 109% (inactive).

With `COc1ccc(Cn2cc3c(c2-c2ccccc2)CCc2cnoc2-3)cc1OC`, the growth was 46.5% (inactive).

For `CC1C(=O)CCCC1=O`, the growth was 110% (inactive).

With `Brc1ccc(-c2nc3ccccc3s2)cc1`, the growth is 75.4% (inactive).

Regarding `O=C(Nc1cccc(Cn2c(=O)[nH]c3ccc(Oc4ncccn4)cc3c2=O)c1)c1ccc(Cl)cc1`, the growth was 52.3% (inactive).

For `Cc1ccc(S(=O)(=O)Nc2cccc(Cn3c(=O)[nH]c4ccc(Oc5ncccn5)cc4c3=O)c2)cc1`, the growth was 86.6% (inactive).

Turning to `CC1(C)Oc2cc3oc(=O)ccc3cc2C[C@@H]1OCCOS(=O)(=O)c1ccc(C#N)cc1`, the growth was 107% (inactive).

On to `COC1NC(Cl)=C(C#N)C(C#N)(C#N)C1(C)C` (stereo not given), for which the growth was 86.4% (inactive).

In the case of `COc1ccccc1C(=O)Nc1cccc(-c2cc(=O)c3c(OC)c(OC)c(OC)cc3o2)c1`, the growth is 61.7% (inactive).

As to `C=C(NC(=O)[C@H](C(C)C)N(C)c1cccc2[nH]ccc12)C(=O)OC`, the growth is 93.8% (inactive).

Consider `Cc1nc2c(nnn2-c2ccccc2)c2nc(-c3ccccc3)oc(=O)c12`, for which the growth was 99.3% (inactive).

In the case of `CCCCCCCCCC[N+](C)(C)C`, the growth was 72.9% (inactive).

As for `CCOC(=O)c1ccc2n1CCCc1cnc(NC(C)=O)nc1-2`, the growth is 98.5% (inactive).

In the case of `O=S(=O)(O)c1ccc2c(c1)Sc1cc(S(=O)(=O)O)ccc1O2`, the growth is 90.1% (inactive).

On to `COc1cc(/C=C/C(=O)c2ccc(F)cc2)ccc1OCCCCOc1cc2c(cc1OC)C(=O)N1CCCC1C=N2` (stereo not given), for which the growth was 8.29% (active).

With `COC(=O)C(C)[C@H]1CC[C@@H]2[C@]1(C)CC=C1[C@]23C=C[C@]2(C[C@@H](OC(C)=O)CC[C@]12C)C(C(=O)OC)C3C(=O)OC` (stereo not given in full), the growth was 86.1% (inactive).

Regarding `COc1ccc2cnc(N)c(C#Cc3cc(C(=O)Nc4ccc(CN5CCN(C)CC5)c(C(F)(F)F)c4)cnc3C)c2c1`, the growth is 71.8% (inactive).

On to `COc1cccc2c1nc1cccc(OC)c1[n+]2[O-]`, for which the growth was 57.8% (inactive).

Take `O=C1/C(=N\c2cc(=O)[nH]n2S(=O)(=O)c2ccccc2)Nc2ccccc21`: the growth is 101% (inactive).

For the compound `c1ccc(Nc2ccccn2)cc1`, the growth is 108% (inactive).

`COc1ccc(OC)c(Cn2cc3c(c2)-c2oncc2CC3)c1`: the growth was 42% (inactive).

With `O=C1C(=O)c2ccccc2C(O)=C1CCCc1ccc(C2CCCC2)cc1`, the growth was 27% (inactive).

Consider `CCCOC(=O)c1c(C)n(C)c2scc[n+]12`, for which the growth was 43% (inactive).

Take `COc1cc(-c2nc3c(c(C)nc4c3nnn4-c3ccccc3)c(=O)o2)cc(OC)c1OC`: the growth is 115% (inactive).

For `COC(=O)Nc1nc2ccc(C(=O)c3ccccc3N(C)C3COC3)cc2[nH]1`, the growth was 53.6% (inactive).

On to `COc1cc(Cn2ccc3c2-c2oncc2CC3)cc(OC)c1`, for which the growth is 53.9% (inactive).

As to `c1ccc(Nc2ncc3c(n2)-c2cccn2CC3)cc1`, the growth is 66.2% (inactive).

Turning to `N=c1c2c(=O)n3c(nc2nc2sc4ccc(Cl)cc4n12)-c1ccccc1Sc1ccccc1-3`, the growth was 9.46% (active).

Turning to `NC(=O)CC(NC(=O)COc1ccc(Cl)cc1Cl)C(=O)O` (stereo not given), the growth was 111% (inactive).

As to `C=C(C)[C@@H]1CC[C@]2(COC(=O)c3ccccc3C(=O)O)CC[C@]3(C)[C@H](CC[C@@H]4[C@@]5(C)CCCNC(C)(C)[C@@H]5CC[C@]43C)[C@@H]12`, the growth was 78.6% (inactive).

Take `C/C=C(/C)C(=O)OC1C=C(CO)C(=O)C(OC(=O)/C(C)=C\C)C1C(C)C` (stereo not given): the growth was -55.1% (active).

As for `CC(=O)OC1CC2C3CCC4C[C@@H](NC(=O)C=C(C)C)CC[C@]4(C)C3CC[C@]2(C)[C@H]1C(C)N(C)C` (stereo not given in full), the growth was 29.3% (inactive).

As to `CC(=O)/C(=C/c1ccc(-c2ccccc2)cc1)C(=O)c1ccccc1`, the growth is 100% (inactive).

In a further assay the test system is SN12C renal. The assay is described as above. Particulars: 10 µM unless noted.
`Nc1ccc(S(=O)(=O)c2ccc(NO)cc2)cc1`: the growth was 121% (inactive).

On to `COc1cc(NC(C)CCCN)c2nccc(C)c2c1OC` (stereo not given), for which the growth was 82% (inactive).

Turning to `CCCC(=O)NNc1[nH]c(-c2cc(OC)c(OC)c(OC)c2)cc1C(=O)OCC`, the growth is 108% (inactive).

`CC(C)OC(=O)c1ccc2n1CCCc1cnc(Nc3ccccc3)nc1-2`: the growth was 81.7% (inactive).

As to `COC(=O)c1ccc2[nH]c(O)c(C(=Nc3ccc(N(C)C(=O)CN4CCN(C)CC4)cc3)c3ccc(OC)cc3)c2c1`, the growth was 17% (inactive).

As to `CC(=O)c1cc(Nc2cc(C)nc(N)n2)cc(C(C)=O)c1`, the growth is 94.1% (inactive).

Take `CCOC(=O)C1=C(C(F)(F)F)NC(=S)NC1CN1C(=O)c2ccccc2C1=O` (stereo not given): the growth is 105% (inactive).

`CC(C)OC(=O)[C@H](C)N[P@@](=O)(OC[C@@]1(C)O[C@@H](n2cc(F)c(N)nc2=O)C[C@@H]1O[P@](=O)(N[C@@H](C)C(=O)OC(C)C)Oc1ccccc1)Oc1ccccc1`: the growth was 72.6% (inactive).

Regarding `COc1ccc(Cn2cc3c(c2-c2ccccc2)CCc2cnoc2-3)cc1OC`, the growth was 49.5% (inactive).

With `CC1C(=O)CCCC1=O`, the growth is 95.6% (inactive).

In the case of `Brc1ccc(-c2nc3ccccc3s2)cc1`, the growth is 95% (inactive).

Consider `O=C(Nc1cccc(Cn2c(=O)[nH]c3ccc(Oc4ncccn4)cc3c2=O)c1)c1ccc(Cl)cc1`, for which the growth is 63.5% (inactive).

As for `Cc1ccc(S(=O)(=O)Nc2cccc(Cn3c(=O)[nH]c4ccc(Oc5ncccn5)cc4c3=O)c2)cc1`, the growth was 86.5% (inactive).

`CC1(C)Oc2cc3oc(=O)ccc3cc2C[C@@H]1OCCOS(=O)(=O)c1ccc(C#N)cc1`: the growth is 91.5% (inactive).

`COC1NC(Cl)=C(C#N)C(C#N)(C#N)C1(C)C` (stereo not given): the growth is 104% (inactive).

On to `COc1ccccc1C(=O)Nc1cccc(-c2cc(=O)c3c(OC)c(OC)c(OC)cc3o2)c1`, for which the growth was 41% (inactive).

In the case of `C=C(NC(=O)[C@H](C(C)C)N(C)c1cccc2[nH]ccc12)C(=O)OC`, the growth is 101% (inactive).

`Cc1nc2c(nnn2-c2ccccc2)c2nc(-c3ccccc3)oc(=O)c12`: the growth was 103% (inactive).

In the case of `CCCCCCCCCC[N+](C)(C)C`, the growth is 29.5% (inactive).

As to `CCOC(=O)c1ccc2n1CCCc1cnc(NC(C)=O)nc1-2`, the growth is 102% (inactive).

With `O=S(=O)(O)c1ccc2c(c1)Sc1cc(S(=O)(=O)O)ccc1O2`, the growth was 95.8% (inactive).

As for `COc1cc(/C=C/C(=O)c2ccc(F)cc2)ccc1OCCCCOc1cc2c(cc1OC)C(=O)N1CCCC1C=N2` (stereo not given), the growth is -48.1% (active).

With `COC(=O)C(C)[C@H]1CC[C@@H]2[C@]1(C)CC=C1[C@]23C=C[C@]2(C[C@@H](OC(C)=O)CC[C@]12C)C(C(=O)OC)C3C(=O)OC` (stereo not given in full), the growth was 100% (inactive).

`COc1ccc2cnc(N)c(C#Cc3cc(C(=O)Nc4ccc(CN5CCN(C)CC5)c(C(F)(F)F)c4)cnc3C)c2c1`: the growth was 50% (inactive).

In the case of `COc1cccc2c1nc1cccc(OC)c1[n+]2[O-]`, the growth was 43.7% (inactive).

On to `O=C1/C(=N\c2cc(=O)[nH]n2S(=O)(=O)c2ccccc2)Nc2ccccc21`, for which the growth was 98.2% (inactive).

In the case of `c1ccc(Nc2ccccn2)cc1`, the growth was 94.6% (inactive).

Turning to `COc1ccc(OC)c(Cn2cc3c(c2)-c2oncc2CC3)c1`, the growth is 45.9% (inactive).

With `O=C1C(=O)c2ccccc2C(O)=C1CCCc1ccc(C2CCCC2)cc1`, the growth is 49.5% (inactive).

Turning to `CCCOC(=O)c1c(C)n(C)c2scc[n+]12`, the growth was 92.4% (inactive).

`COc1cc(-c2nc3c(c(C)nc4c3nnn4-c3ccccc3)c(=O)o2)cc(OC)c1OC`: the growth was 102% (inactive).

Consider `COC(=O)Nc1nc2ccc(C(=O)c3ccccc3N(C)C3COC3)cc2[nH]1`, for which the growth is 44.1% (inactive).

For `COc1cc(Cn2ccc3c2-c2oncc2CC3)cc(OC)c1`, the growth was 38% (inactive).

Take `c1ccc(Nc2ncc3c(n2)-c2cccn2CC3)cc1`: the growth is 85.7% (inactive).

`N=c1c2c(=O)n3c(nc2nc2sc4ccc(Cl)cc4n12)-c1ccccc1Sc1ccccc1-3`: the growth was 21.4% (inactive).

`NC(=O)CC(NC(=O)COc1ccc(Cl)cc1Cl)C(=O)O` (stereo not given): the growth was 101% (inactive).

Regarding `C=C(C)[C@@H]1CC[C@]2(COC(=O)c3ccccc3C(=O)O)CC[C@]3(C)[C@H](CC[C@@H]4[C@@]5(C)CCCNC(C)(C)[C@@H]5CC[C@]43C)[C@@H]12`, the growth is 59.3% (inactive).

Turning to `C/C=C(/C)C(=O)OC1C=C(CO)C(=O)C(OC(=O)/C(C)=C\C)C1C(C)C` (stereo not given), the growth was -56.9% (active).

`CC(=O)OC1CC2C3CCC4C[C@@H](NC(=O)C=C(C)C)CC[C@]4(C)C3CC[C@]2(C)[C@H]1C(C)N(C)C` (stereo not given in full): the growth was 14.3% (inactive).

In the case of `CC(=O)/C(=C/c1ccc(-c2ccccc2)cc1)C(=O)c1ccccc1`, the growth was 92.7% (inactive).

Values taken from PubChem BioAssay (NCI).
